# Source: publication PMC8384837, “Expanding the binding specificity for RNA recognition by a PUF domain”
# Columns and labels:
# Assay in all cases: yeast three-hybrid, YBZ-1, SC-Leu-His + 0.5 mM 3-AT, 4 days
# Conditions in all cases: tags: N-Gal4 AD-HA kept; label: inside an RPR1-promoter hybrid RNA with tandem MS2 sites; ssRNA
# PUM1 PUF domain R4-DHC = PUM1 PUF domain R4-DHC (Homo sapiens, UniProt Q14671 828-1176, N971D;Q975C)
# Summary of the method: (§1)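 Sequencing with Illumina followed PCR amplification of the repeat regions from transformants grown four days on SC-Leu (input) or SC-Leu-His + 0.5 mM 3-AT (selection). The transformants were strain YBZ-1 with a LexA–MS2 coat fusion and a HIS3 reporter, carrying Pumilio-1 PUF domain libraries and matching RNA elements. The interaction score is the log change in variant frequency from input to selection, computed in log2 with a pseudocount of 1 for absent variants.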
# PUM1 PUF domain R4-APT = PUM1 PUF domain R4-APT (Homo sapiens, UniProt Q14671 828-1176, N971A;H972P;Q975T)
# Summary of the method: as §1
# PUM1 PUF domain R4-VNN = PUM1 PUF domain R4-VNN (Homo sapiens, UniProt Q14671 828-1176, N971V;H972N;Q975N)
# Summary of the method: as §1
# PUM1 PUF domain R3-ATE = PUM1 PUF domain R3-ATE (Homo sapiens, UniProt Q14671 828-1176, C935A;R936T;Q939E)
# Summary of the method: as §1
# PUM1 PUF domain R5-RGS = PUM1 PUF domain R5-RGS (Homo sapiens, UniProt Q14671 828-1176, C1007R;R1008G;Q1011S)
# Summary of the method: as §1
# PUM1 PUF domain R5-KSV = PUM1 PUF domain R5-KSV (Homo sapiens, UniProt Q14671 828-1176, C1007K;R1008S;Q1011V)
# Summary of the method: as §1
# PUM1 PUF domain R8-QFQ = PUM1 PUF domain R8-QFQ (Homo sapiens, UniProt Q14671 828-1176, N1122Q;Y1123F)
# Summary of the method: as §1
# PUM1 PUF domain R6-LYS = target: T1, PUM1 PUF domain R6-LYS (Homo sapiens, UniProt Q14671 828-1176, N1043L;Q1047S)
# T1 sequence: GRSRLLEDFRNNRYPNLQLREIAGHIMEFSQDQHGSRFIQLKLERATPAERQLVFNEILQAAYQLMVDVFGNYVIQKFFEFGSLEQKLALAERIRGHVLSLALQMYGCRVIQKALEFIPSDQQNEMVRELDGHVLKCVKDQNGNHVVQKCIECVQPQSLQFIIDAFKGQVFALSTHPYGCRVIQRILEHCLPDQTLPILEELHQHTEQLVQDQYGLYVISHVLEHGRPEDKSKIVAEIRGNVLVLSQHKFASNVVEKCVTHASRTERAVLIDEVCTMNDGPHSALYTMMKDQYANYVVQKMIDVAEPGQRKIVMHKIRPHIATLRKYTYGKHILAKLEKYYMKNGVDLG
# Summary of the method: as §1
# PUM1 PUF domain R3-TWW = PUM1 PUF domain R3-TWW (Homo sapiens, UniProt Q14671 828-1176, C935T;R936W;Q939W)
# Summary of the method: as §1
# PUM1 PUF domain R3-RRC = PUM1 PUF domain R3-RRC (Homo sapiens, UniProt Q14671 828-1176, C935R;Q939C)
# Summary of the method: as §1
sequence,measurement,setting,value
GGCUAGAACUAGUGGAUCCCCCGGCGCCCGGCGGCUCGAGCCCGGGUAAGUGUACAUAGUCUGCAUGCCGCCGGGCGCCAUGCCUGCAGGUCGACUCUAGAAAACAUG,binding signal,PUM1 PUF domain R4-DHC,4.45 log2 enrichment (interaction score)
GGCUAGAACUAGUGGAUCCCCCGGCGCCCGGCGGCUCGAGCCCGGGUAAGUGUAUAUAGUCUGCAUGCCGCCGGGCGCCAUGCCUGCAGGUCGACUCUAGAAAACAUG,binding signal,PUM1 PUF domain R4-APT,2.95 log2 enrichment (interaction score)
same,binding signal,PUM1 PUF domain R4-VNN,3.82 log2 enrichment (interaction score)
same,binding signal,PUM1 PUF domain R4-DHC,6.39 log2 enrichment (interaction score)
GGCUAGAACUAGUGGAUCCCCCGGCGCCCGGCGGCUCGAGCCCGGGUAAGUGUAAGUAGUCUGCAUGCCGCCGGGCGCCAUGCCUGCAGGUCGACUCUAGAAAACAUG,binding signal,PUM1 PUF domain R3-ATE,3.33 log2 enrichment (interaction score)
GGCUAGAACUAGUGGAUCCCCCGGCGCCCGGCGGCUCGAGCCCGGGUAAGUGUUAAUAGUCUGCAUGCCGCCGGGCGCCAUGCCUGCAGGUCGACUCUAGAAAACAUG,binding signal,PUM1 PUF domain R5-RGS,2.13 log2 enrichment (interaction score)
same,binding signal,PUM1 PUF domain R5-KSV,2.74 log2 enrichment (interaction score)
GGCUAGAACUAGUGGAUCCCCCGGCGCCCGGCGGCUCGAGCCCGGGUAAGUGUCAAUAGUCUGCAUGCCGCCGGGCGCCAUGCCUGCAGGUCGACUCUAGAAAACAUG,binding signal,PUM1 PUF domain R5-RGS,2.45 log2 enrichment (interaction score)
same,binding signal,PUM1 PUF domain R5-KSV,3.48 log2 enrichment (interaction score)
GGCUAGAACUAGUGGAUCCCCCGGCGCCCGGCGGCUCGAGCCCGGGUAAGUGUAAAUAGUCUGCAUGCCGCCGGGCGCCAUGCCUGCAGGUCGACUCUAGAAAACAUG,binding signal,PUM1 PUF domain R4-APT,4.02 log2 enrichment (interaction score)
same,binding signal,PUM1 PUF domain R8-QFQ,2.91 log2 enrichment (interaction score)
same,binding signal,PUM1 PUF domain R4-DHC,3.99 log2 enrichment (interaction score)
same,binding signal,PUM1 PUF domain R6-LYS,4.98 log2 enrichment (interaction score)
same,binding signal,PUM1 PUF domain R3-TWW,3.61 log2 enrichment (interaction score)
GGCUAGAACUAGUGGAUCCCCCGGCGCCCGGCGGCUCGAGCCCGGGUAAGUGUAAUUAGUCUGCAUGCCGCCGGGCGCCAUGCCUGCAGGUCGACUCUAGAAAACAUG,binding signal,PUM1 PUF domain R3-RRC,3.79 log2 enrichment (interaction score)
same,binding signal,PUM1 PUF domain R3-TWW,1.77 log2 enrichment (interaction score)
